CRE Fsk mod: CRE-bla signaling modulation under forskolin stimulation. CHO CRE-bla reporter (cAMP response element driving beta-lactamase), forskolin EC10, beta-lactamase ratio. Potency, µM (series often up to 38.2 µM), for inactives: top-dose activity change, negative = inhibition, usual class: activators. 2.5% of 71,000 active. AID 662; active = well fitted activation curve with a large enough effect in the signal ratio, with a control signal flat, not every such curve was filed as active; inconclusive = small, poorly fitted or top-dose-only effect, or effect the other way, or a change in a side signal; the % refers to the signal ratio; also: % of control where 0% means no effect
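Forskolin analogue NKH 477 at EC10 stimulated CRE-driven beta-lactamase in CHO cells alongside compound dilution series. Beta-lactamase was measured with CCF4, excitation 405 nm, emission ratio 460/530 nm.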
ERK AVP block: vasopressin-driven ERK pathway inhibition. HEK293-V1b, vasopressin-stimulated pERK AlphaScreen. Potency, µM (top dose mostly 57.5 µM), for inactives: at the highest dose activity, negative = inhibition, usual class: inhibitors. 0.99% of 72,000 active. AID 995; also: % is scaled to controls: 0 for no effect and ±100 for the full control effect; nearly all actives have a fitted effect of over 55% in size
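HEK293 cells stably expressing V1b receptor, preincubated 30 min at 37 °C with compound, then stimulated 5 min with 25 nM vasopressin. Phospho-ERK by AlphaScreen SureFire after 5 h RT; normalized to DMSO and vasopressin; AC50 by Hill fit.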
TSHR agonist: TSH receptor (human) agonism; P16473; HEK293-CNG-TSHR cells (CNG channel as cAMP sensor), membrane potential dye, cAMP; Potency, µM (highest dose often 57.1 µM), for inactives: at the highest dose activation, most hits filed as activators; 0.48% of 73,000 active; active = well fitted activation curve with a large enough effect in the main read-out, with a control signal flat, not every such curve was filed as active; inconclusive = small, poorly fitted or top-dose-only effect, or a change in a side signal; inactive = no such curve, though single readings can be large or run the other way; % of control where 0% means no effect;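 also: the control signal comes from parental cells without the receptor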
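cAMP rise detected as CNG-channel membrane depolarization by fluorescent dye (emission 590 nm), 30 min after compound, following 60 min dye loading containing 100 uM RO 20-1724 at room temperature. Cells: TSHR/CNG HEK 293, with parental CNG HEK 293 as control.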
HEK293 cAMP ctrl: counter-screen for TSHR agonists: cAMP increase in parental HEK293. Potency, µM (titrated, usually from 57.1 µM), without a hit: at the highest dose activation, most hits filed as activators. AID 938. parental HEK293 CNG cAMP sensor, membrane potential fluorescence. 2.5% of 73,000 active; also: % of control where 0% means no effect; nearly all actives have a fitted effect of over 55% in size
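Counterscreen for endogenous-receptor signalling: CNG-channel HEK 293 cells report cAMP rise by membrane depolarization. After 60 min dye equilibration with 100 uM RO 20-1724, compounds incubated 30 min before bottom-read fluorescence at 590 nm.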
Tau fil binding: binders of human tau filaments; P10636; recombinant tau filaments, thioflavin S fluorescence, 15 h; filaments grown with octadecylsulfate alongside compound; Potency, µM (top dose mostly 57.1 µM), for the others: at the highest dose activity change, negative = inhibition; 2% of 71,000 active;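 also: % is scaled to controls: 0 for no effect and ±100 for the full control effect; actives lower thioflavin S fluorescence by blocking filaments or displacing dye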
Target sequence (P10636 whole entry, looked up): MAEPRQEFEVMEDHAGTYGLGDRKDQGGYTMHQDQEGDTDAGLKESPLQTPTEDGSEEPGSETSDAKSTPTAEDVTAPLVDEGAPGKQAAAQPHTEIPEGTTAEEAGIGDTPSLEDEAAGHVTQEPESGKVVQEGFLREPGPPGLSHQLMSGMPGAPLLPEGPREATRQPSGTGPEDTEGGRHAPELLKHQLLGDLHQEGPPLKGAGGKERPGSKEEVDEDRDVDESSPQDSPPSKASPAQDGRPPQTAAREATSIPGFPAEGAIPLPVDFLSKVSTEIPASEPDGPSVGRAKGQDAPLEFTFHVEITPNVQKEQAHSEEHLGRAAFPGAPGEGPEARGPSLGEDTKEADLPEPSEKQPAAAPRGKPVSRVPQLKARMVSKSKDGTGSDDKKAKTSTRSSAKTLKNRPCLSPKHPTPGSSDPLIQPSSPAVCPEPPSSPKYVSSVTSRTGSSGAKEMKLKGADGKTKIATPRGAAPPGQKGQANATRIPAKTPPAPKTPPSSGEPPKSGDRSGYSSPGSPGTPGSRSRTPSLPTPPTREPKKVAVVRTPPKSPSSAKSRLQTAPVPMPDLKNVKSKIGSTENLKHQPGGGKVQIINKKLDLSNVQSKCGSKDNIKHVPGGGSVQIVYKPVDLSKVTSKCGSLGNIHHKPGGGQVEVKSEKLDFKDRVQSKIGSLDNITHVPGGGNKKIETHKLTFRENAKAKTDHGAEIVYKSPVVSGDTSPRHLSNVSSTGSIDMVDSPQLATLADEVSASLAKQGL
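Tau 2 uM in ThS buffer dispensed; compound added; 60 uM ODS added (finals 1 uM tau, 30 uM ODS); 15 h 37 C; fluor ex450/em510.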
* marks the source's active call; other numbers are inactive results; i = inactive; ? = inconclusive; . = no result shown; [ ] = remark or other dose. In the library only some 7.4% were active in any assay of this set; here they are far more common. Unless noted, calls follow the shape of the dose curve; as a rule, active = well fitted curve in the direction sought with a large enough effect; inconclusive = small, poorly fitted or top-dose-only effect, or another doubt; inactive = no such curve, though single readings can be large; an effect the other way counts as inactive or inconclusive. Potency is read from the fitted curve at half-maximal effect.

SMILES	CRE Fsk mod	ERK AVP block	TSHR agonist	HEK293 cAMP ctrl	Tau fil binding
O=C(Nc1cccc(Cl)c1)Nc1ccc2c(c1)OCO2	-10%	?	-29%	-16%	13µM*
COc1ccccc1-c1cc(=O)c2cc(O)ccc2o1	?	-16%	?	40µM*	?
COc1ncc2nc(-c3ccc(F)cc3)c(=O)n(Cc3ccc(F)cc3)c2n1	?	-3%	-7%	15%	?
N[C@@H]1CCN(O)C1=O	-16%	-2%	?	?	?
Cc1cccc(NC(=O)CSc2nnc(-c3ccccc3)n2N)c1	?	11%	7%	-12%	11%
c1ccc(CNc2nc(-c3ccc4c(c3)OCO4)nc3ccccc23)cc1	7%	20µM*	14%	8%	202%
c1ccc(CN2CCN(CCCNc3ccc4nnc(-c5ccccc5)n4n3)CC2)cc1	20%	40µM*	-27%	8%	82%
Cn1c(C(=O)N2CCN(C(=O)c3ccco3)CC2)cc2c(=O)n(C)c3ccccc3c21	4µM*	-4%	-1%	-9%	-5%
CC(C)CC(c1nnnn1C(C)C)N1CCN(c2cccc(Cl)c2)CC1 (configuration not stated)	-6%	-7%	?	1µM*	2%
Clc1ccc2c(c1)N(CCCN1CCCC13CCCCC3)c1ccccc1S2	-9%[7.6 µM]	5%[11.5 µM]	-1%[11.4 µM]	-3%[11.4 µM]	-4%[11.4 µM]
O=C(CSc1nc2ccccc2o1)c1cc2ccccc2oc1=O	-14%	?	.	6%	25µM*
CC(C)C12CN3CC(C(C)C)(CN(C1)C3c1ccccc1O)C2=O (configuration not stated)	?	6%	?	?	-9%[11.4 µM]
CCc1c(C)nc(SCC(=O)Nc2ccc(Br)cc2)[nH]c1=O	?	-27%	7%	12%	-3%
COc1cccc2cc(C(C)=O)c(=O)oc12	-22%	-8%	-4%	-13%	-7%
CC1(C)Cc2c(sc3nc(NCCN4CCOCC4)n4ncnc4c23)CO1	4µM*	-20%	14%	-10%	-3%
Cc1cc(C)nc(SCC(=O)c2cc3ccccc3oc2=O)n1	-5%	-26%	-3%	7%	-18%
c1ccc2c(c1)oc1c(NCCCn3ccnc3)ncnc12	24%	-13%	4%	7%	-3%
O=C(Nc1cccs1)Nc1ccccc1Cl	?	?	-19%	-2%	25µM*
CCOc1ccc(NS(=O)(=O)c2ccc(C)c(C(=O)O)c2)cc1	.	.	6%	-3%	.
COCCOC(=O)c1[nH]c2c(c1C)C(=O)CC(c1ccc(F)cc1)C2 (configuration not stated)	3%	?	0%	-11%	205%
Nc1nc(N)c(CCCCc2ccccc2)c(N)n1	13%[7.6 µM]	-16%[11.5 µM]	5%[11.4 µM]	4%[11.4 µM]	1%[11.4 µM]
Cc1c(-c2nc(N)nc(C3CC3)c2C)nc(N)nc1C1CC1	5%[7.6 µM]	-12%[11.5 µM]	-5%[11.4 µM]	1%[11.4 µM]	-9%[11.4 µM]
CCOC(=O)C1CCN(C(C(=O)Nc2ccc3c(c2)OCCO3)c2ccccc2)CC1 (configuration not stated)	-5%	15%	?	13µM*	-1%
O=C(C1CC1)N1CCc2cc(S(=O)(=O)NCC3COc4ccccc4O3)ccc21 (configuration not stated)	?	-8%	?	?	5%
CCOC(=O)c1c(C)[nH]c(C)c1C(=O)COc1ccc(NC(=O)c2ccco2)cc1	?	25µM*	-2%	1%	-16%
SMILES	CRE Fsk mod	ERK AVP block	TSHR agonist	HEK293 cAMP ctrl	Tau fil binding
CCN1CCN(C(=O)c2cnn3c(C(F)F)cc(-c4ccc(C)cc4)nc23)CC1	18%	4%	?	16µM*	20µM*
CN(C)c1cccc(O)c1	-8%	10%	?	?	32µM*
CC(C)NC[C@@H](O)c1ccc(O)c2ncccc12	10%[7.6 µM]	4%[11.5 µM]	-1%[11.4 µM]	13%[11.4 µM]	-6%[11.4 µM]
CCNc1ncc2nc(C)c(=O)n(CCc3ccccc3)c2n1	2µM*	8%	5%	24%	22%
CCn1c(C(=O)N2CCCC(C(=O)O)C2)cc2sccc21 (configuration not stated)	3%	-1%	9%	3%	-5%
O=C(c1cc(-c2ccc(O)cc2)on1)N1CCc2ccccc2C1	?	32µM*	?	20µM*	-9%
N#CC1=C(N)C(C#N)(C#N)[C@H](c2ccoc2)[C@H]2CN(Cc3ccccc3)CC=C12	10µM*	-8%	-9%	1%	i
Nc1nc(N)c2[nH]cnc2n1 (tested in a mixture with another compound)	5%[7.6 µM]	-10%[11.5 µM]	-1%[11.4 µM]	0%[11.4 µM]	6%[11.4 µM]
CN(C)C(=O)c1ccc(-c2nc(Nc3ccc(F)cc3)c3ccccc3n2)cc1	4µM*	?	32µM*	16%	10%
CC(C)CNc1nc(N)[nH]c(=O)c1NC=O	3%[7.6 µM]	-4%[11.5 µM]	-3%[11.4 µM]	1%[11.4 µM]	8%[11.4 µM]
CCCc1nc(N)c(C#N)c(-c2cccnc2)c1CC	13µM*	.	11%	15%	-4%
CC(=O)c1cc2c(cc1NC(=O)c1cc(C)nn1-c1ccccc1)OCO2	7.9µM*	8%	?	?	282%
CCc1nnc2n1N=C(c1ccc(-c3ccc(Cl)cc3Cl)o1)CS2	5%	-29%	12%[11.4 µM]	10%	25µM*
COc1ccc(NC(C)=O)cc1NC(=O)CSc1nnc(-c2ccccc2)n1N	-7%	-13%	16%	-9%	4%
Cc1cccc(N2CCN(C(=O)c3ccc(CS(=O)(=O)c4ccccc4C)o3)CC2C)c1 (configuration not stated)	?	?	?	25µM*	32%
CN(C)CC(=O)c1ccc(-c2ccccc2)cc1	-4%	4%	13%	15%	25µM*
Cn1c(=N)c(S(=O)(=O)c2ccccc2)cc2c(=O)n3ccccc3nc21	2µM*	-21%	-9%	-8%	-15%
C/C=C/OC(=O)NC(c1cccc(C)c1)[C@@]1(C(=O)OCC)CCCC1=O (some centres not stated)	.	28%[11.5 µM]	6%[11.4 µM]	12%[11.4 µM]	.
O=C(Oc1ccccc1)n1c(=O)oc2ccc(Cl)cc21	.	.	2%	-14%	.
CCOC(=O)C1CCN(c2ncnc3c2oc2ccc(Cl)cc23)CC1	?	-9%	?	25µM*	85%
CCC(=O)OCC(=O)c1c(N)n(Cc2ccccc2)c(=O)n(C)c1=O	-5%	-18%	0%	0%	13%
N#Cc1c(-c2ccco2)c2c([nH]c1=S)CCCC2	5%	?	4%	-1%	32µM*
N=C1[C@@H](O)[C@]2(I)c3ccccc3N3C(=N)[C@H](O)[C@@H]4c5ccccc5N1[C@@H]4[C@@H]32	-19%[7.6 µM]	14%[11.5 µM]	?	?	1µM*
